# Measured values reported in the supplement of paper PMC3334620.
# Over roughly 33,000 sequences, “E-score (-0.5 to 0.5)” has its median near -0.032; the highest 2% begin near 0.36. This is one part of a sample in which the highest values are shown more often than they occur.
# Molecular target: T1, Sko1 (UniProt Q02100)
# T1 sequence: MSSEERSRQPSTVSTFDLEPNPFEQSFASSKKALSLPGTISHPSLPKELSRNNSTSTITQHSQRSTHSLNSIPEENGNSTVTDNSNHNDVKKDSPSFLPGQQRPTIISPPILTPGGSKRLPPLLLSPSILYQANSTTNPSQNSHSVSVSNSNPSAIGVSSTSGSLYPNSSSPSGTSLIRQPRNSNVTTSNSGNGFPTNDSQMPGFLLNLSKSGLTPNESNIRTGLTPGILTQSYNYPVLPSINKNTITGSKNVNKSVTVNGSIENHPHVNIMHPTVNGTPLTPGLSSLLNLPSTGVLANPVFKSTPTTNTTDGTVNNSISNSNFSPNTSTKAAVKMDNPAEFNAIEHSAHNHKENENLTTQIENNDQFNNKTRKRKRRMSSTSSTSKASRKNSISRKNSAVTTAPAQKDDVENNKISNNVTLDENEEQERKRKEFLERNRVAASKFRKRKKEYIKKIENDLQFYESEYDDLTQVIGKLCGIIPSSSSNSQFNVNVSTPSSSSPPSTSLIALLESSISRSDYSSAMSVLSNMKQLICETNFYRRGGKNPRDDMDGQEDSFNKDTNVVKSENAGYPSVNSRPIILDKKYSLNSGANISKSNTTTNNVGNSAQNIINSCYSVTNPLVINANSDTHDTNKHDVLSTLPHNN
# Experiment: PBM E-score (8-mer binding enrichment) (E-score (-0.5 to 0.5)); higher = stronger / more preferred TF binding
# Conditions: protein concentration: 200 nM; construct: GST-full length
# In short: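 Each ungapped eight-base word and its reverse complement, pooled, received an E-score from the Universal PBM Analysis Suite. Underlying scans, normalised with masliner, recorded fluorescent anti-GST bound to GST-tagged yeast transcription factors. These were applied at about 100-200 nM to universal all-10-mer Agilent arrays double-stranded by primer extension.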
row,Sequence,PBM E-score
1,ATTTCGTC,0.343
2,AGGTTGAC,-0.0293
3,TGAATGAA,0.197
4,ACCACGCC,-0.125
5,AGTACGGC,-0.101
6,CTTAGTTC,0.0167
7,CAAGGCAA,-0.136
8,CGTAAGAG,0.376
9,GTGCCTCA,-0.118
10,ATCCGTAA,0.0757
11,GCGACGAC,-0.08
12,CGTAATAA,0.434
13,TAGAGCGA,-0.114
14,AACGTGAC,0.277
15,ATAAGGAG,-0.159
16,AAGTACGT,0.44
17,TCCGTAGA,-0.15
18,AGAATGAG,0.0649
19,ACGTTAGG,0.244
20,ATGTTCTA,0.0474
21,GGTCACCA,-0.28
22,CGTACATC,0.244
23,AATTTCAG,0.0849
24,AGCACATA,0.0436
25,GCAACGCA,0.0485

row,Sequence,PBM E-score
1,AACGACGG,0.0454
2,AAGGGAGG,-0.244
3,AGGTGAGG,-0.192
4,CTGACATA,0.266
5,GATGCGTA,0.272
6,CCGACGGA,-0.237
7,CCGACTGA,-0.162
8,CCACACTC,0.00961
9,AGTACGAA,0.312
10,CAATGACC,0.0293
11,ACCGTAGT,-0.122
12,GACTTTTA,0.0964
13,GCACAGGC,-0.115
14,CTGATCCC,-0.269
15,CAGGACCC,-0.221
16,CATTGACC,0.114
17,CGTCATTC,0.482
18,CCCACGTA,0.39
19,CAGACCAC,-0.0177
20,ATGCGTCA,0.467
21,ACTAATGG,0.00996
22,AAGTTTGC,0.0635
23,ACATACGC,0.28
24,CCCCAGCA,-0.157
25,ATTACGAC,0.396

row,Sequence,PBM E-score
1,TATACGCA,0.411
2,AAGCTCGG,-0.169
3,ATGTCGTA,0.424
4,ACGTAGGA,0.446
5,AGGTATAT,0.184
6,GTCAACCA,0.0809
7,ATGAGCGA,0.102
8,AACGTATT,0.434
9,TCATTTCA,0.181
10,CTCACGTC,0.278
11,GTTCGTAA,0.355
12,GCGGGTAC,-0.0713
13,CGCATACC,0.0198
14,ACTAGGGC,-0.211
15,CAAGAGCA,-0.0878
16,CCTCACAG,-0.175
17,GCAACCGC,-0.139
18,CTGGTGGA,-0.185
19,AGTATTTC,0.108
20,CGTCAGTC,0.375
21,AGATAGCC,-0.299
22,ACTACGTC,0.433
23,CCGTATTA,0.152
24,GGACATAA,0.0688
25,ACATCAGA,0.122

row,Sequence,PBM E-score
1,TGTAATAA,0.28
2,AGGACATC,-0.0352
3,AGGCCCCG,-0.372
4,TGAGTACA,-0.0184
5,GAAAAGGA,-0.0667
6,CCAATGGA,-0.215
7,ACTGAAGT,-0.0247
8,ATGGGTCG,-0.179
9,AGCGTATG,-0.0197
10,CCTCAGAG,-0.374
11,ACGTGGCA,0.297
12,CACCTGTC,-0.232
13,CATGACGC,0.465
14,ACGTACAG,0.415
15,TCCGTAAA,-0.0256
16,AGGATGTG,-0.206
17,CTTCCTGC,-0.256
18,AAAACGTC,0.409
19,AAGACGCT,-0.168
20,AGAAGTGG,-0.19
21,ACGTGAGT,0.331
22,GCTACGGA,-0.0597
23,ACCACGTC,0.363
24,GATACGTA,0.48
25,ACGTTGTA,0.394

row,Sequence,PBM E-score
1,AACGTAAC,0.441
2,GCAGCGGC,-0.178
3,AGCGTAAT,0.366
4,AAGTGGTG,-0.113
5,GGGGTAGA,-0.0788
6,AGGCGTCA,0.256
7,ACACGCAC,0.158
8,CAATGATG,0.381
9,ACACGCAA,0.376
10,CCCGTACA,-0.273
11,ACGTAGCC,0.388
12,TAGGGGGA,-0.251
13,GAACGTCA,0.456
14,CCCTGGAC,-0.188
15,AGGAACAT,0.176
16,CCGTGGTC,-0.235
17,GCAAGGCA,0.0267
18,ACAGAGCA,-0.0386
19,GCTTACGA,0.238
20,GCTGGAAC,-0.188
21,ATAACGAC,0.241
22,ATTCAAGC,0.106
23,CCGACCAC,-0.182
24,ACCGACGT,0.376
25,CTTTGGGC,-0.121

row,Sequence,PBM E-score
1,GTACCTGA,0.16
2,GCAACGTA,0.399
3,CGTTTTAC,0.209
4,ACACGGGG,-0.242
5,ACCCGTAC,-0.107
6,GTACGACA,0.326
7,TAAGCAGA,-0.00339
8,AGTAATGC,0.0678
9,CCACGCCC,-0.165
10,AATGACGG,0.388
11,GCGTACAA,0.146
12,ACCACGGG,-0.243
13,GGTAATGA,0.115
14,ACCTGAGC,0.0188
15,CCACTGTC,-0.185
16,AGTATACA,0.0979
17,ACGAGACG,0.126
18,ACGTCTCG,0.24
19,ACTAGTGC,-0.13
20,GGTAATAA,0.185
21,CGCCCCAC,-0.0143
22,GTTGCACA,0.0444
23,ATCATGAG,0.211
24,CGTCATAC,0.486
25,ACCCGTGA,0.0498

row,Sequence,PBM E-score
1,TCCCGACA,-0.139
2,ATAGTTAC,0.212
3,GTTACGAA,0.378
4,AAGGTGCT,-0.238
5,GGCACGCA,-0.00979
6,GACGTTAA,0.368
7,AGATTGAT,-0.0863
8,ATCATACG,0.365
9,AAGTGACG,0.445
10,GAAACACC,0.02
11,CAGCATCG,-0.332
12,GAAGCACC,-0.0674
13,TGACATAA,0.424
14,CCAGTGGG,-0.107
15,GGTATACA,0.0243
16,CACGTTTA,0.321
17,GTTCGTCA,0.367
18,ATGACGCC,0.449
19,ACGTTATC,0.413
20,AGCGTACG,0.214
21,TCACGTCA,0.484
22,CCCCAACC,-0.062
23,CTGGGTTC,-0.145
24,GCGTATTA,0.333
25,AACTAACA,0.124

row,Sequence,PBM E-score
1,AACGACGA,0.166
2,CCTATACC,-0.227
3,CATTTACA,0.103
4,ATATTACG,0.465
5,CGTAAACA,0.374
6,GCATCTCC,-0.341
7,GATCAGCA,-0.0416
8,CATAGAAC,-0.15
9,ACTTAGCT,-0.211
10,AGGCTGCC,-0.341
11,CCGTCGTC,-0.0549
12,GACGCACA,0.36
13,GGCAGATA,-0.0846
14,GTGAATGA,0.231
15,CCCACGGC,-0.145
16,AAGACCCC,-0.274
17,CCCGATAC,-0.0866
18,CGTCGTCC,-0.0443
19,GGACGAAA,-0.0622
20,CTGGCGTC,0.0837
21,AACGTTAT,0.368
22,GTGGCGCA,0.0382
23,TAATGACA,0.364
24,AGACAGCC,-0.219
25,ATGTCAGG,0.0993

row,Sequence,PBM E-score
1,ACCGTACT,0.00383
2,ATACGTTG,0.391
3,ATTCTATG,0.0207
4,AGGCACGA,0.0425
5,CTAATTAC,0.323
6,ACATACGG,0.0483
7,GACGTAGC,0.436
8,AGCGTCAT,0.445
9,GTAATTAC,0.367
10,AGCTCAAT,0.016
11,AGTGCAGA,-0.0919
12,GGACCCTA,-0.273
13,GACACCAC,-0.0851
14,CATGACCG,0.0181
15,CCCACGCA,0.109
16,CTAACTTC,0.0478
17,TAACGTAA,0.457
18,CGTCAGTA,0.327
19,AGTAATAC,0.0785
